# Laboratory results published in PubChem BioAssay (EPA / NIEHS).
# Active and inactive are the calls of the source. The calls were made as follows: active = hit-call score of the fitted dose curve at least 0.9, where 1 is the maximum; inconclusive = response in the unintended direction; inactive = score below 0.9.
# System: DIO3 (gene 1735)
# Assay: CCTE_GLTED_hDIO3: CCTE's human Deiodinase 3 (DIO3) Inhibition Assay, Great Lakes Toxicology and Ecology Division (GLTED) Lab (AID 2284055);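 also: potency is for inhibition seen as loss of released iodide signal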
# Protocol: CCTE_GLTED_hDIO3 is a cell-free, single-readout assay designed to test the inhibitory activity of chemicals toward human iodothyronine Deiodinase type 3 (DIO3) enzyme. Enzyme is incubated in presence of test chemical for 3 hours during which uninhibited enzyme liberates free iodide from substrate. Free iodide is measured in a second step using the Sandell-Kolthoff method.CCTE_GLTED_hDIO3 is the assay component measured from the CCTE_GLTED_hDIO3 assay. It is designed to make measurements of enzyme activity, a form of enzyme reporter, as detected with absorbance signals by spectrophotometry.Data from the assay component CCTE_GLTED_hDIO3 was analyzed into 1 assay endpoint. This assay endpoint, CCTE_GLTED_hDIO3, was analyzed in the positive analysis fitting direction relative to DMSO as the negative control and baseline of activity. Using a type of enzyme reporter, loss-of-signal activity can be used to understand changes in the enzymatic activity as they relate to the gene DIO3. Furthermore, this assay endpoint can be referred to as a primary readout, because the performed assay has only produced 1 assay endpoint. To generalize the intended target to other relatable targets, this assay endpoint is annotated to the 'deiodinase' intended target family, where the subfamily is 'deiodinase Type 3'.
# […] assay, developed at Great Lakes Toxicology and Ecology Division (GLTED) within the EPA's Center for Computational Toxicology and Exposure (CCTE), is designed to test the chemicals' ability to inhibit DIO3. Assay uses human deiodinase type 3 (DIO3) enzyme produced with adenovirus expression system. Assay is based on iodide release measured by the Sandell-Kolthoff method and is run in 96-well plate format with assay plates run in triplicate (n=3). The method used for the deiodinase assay was largely based on Renko et al. (2012, 2015). These works describe the utilization of the SK reaction to measure deiodinase-liberated iodide in a 96-well-plate format. The SK reaction is based on the reduction of the yellow-colored cerium IV to the non-colored cerium III by arsenic, with the rate of this reaction increased in the presence of iodide in a concentration-dependent manner (Sandell and Kolthoff, 1937). Iodinated test chemicals can interfere as competitive inhibitors, or if the stock chemical has contaminating free-iodide present. Other chemicals, e.g.: nitrite, iron, and thiocyanate can interfere with the Sandell-Kolthoff reaction (see Sandell and Kolthoff, 1937).
row,SMILES,AC50
1,CCCCCCCCCCCCC[N+](C)(C)Cc1ccccc1,17 µM (active)
2,CCCCCCCCn1sc(Cl)c(Cl)c1=O,7.82 µM (active)
3,CCN=C1C=CC(=C(c2ccc(N(CC)CC)cc2)c2ccc(N(CC)CC)cc2)c2ccccc21,8.42 µM (active)
4,C=CC(=O)OCCC(F)(F)C(F)(F)C(F)(F)C(F)(F)F,51.8 µM (active)
5,CCCCCCCC/C=C\CCCCCCCC(=O)OCC(O)CO (stereo not given),21.3 µM (active)
6,C=C(C)C(=O)OCC(F)(F)C(F)(F)C(F)(F)C(F)F,14.2 µM (active)
7,C=CC(=O)OCC(F)(F)C(F)(F)C(F)(F)COC(=O)C=C,45.1 µM (active)
8,CCCCCCCCCCCCCC[P+](CCCC)(CCCC)CCCC,3.56 µM (active)
9,CCN=c1cc2oc3cc(NCC)c(C)cc3c(-c3ccccc3C(=O)OCC)c-2cc1C,157 µM (active)
10,CCCCCCCC/C=C\CCCCCCCC(=O)N(C)CC(=O)O,22 µM (active)
